# In PubChem BioAssay:
# Molecular target: Fibroblast growth factor 10 (Homo sapiens) (UniProt O15520)
# Experiment: compounds binding fibroblast growth factor 10 – biochemical, small-molecule microarray, 635 nm fluorescence, primary screen (AID 1102)
# Conditions: FGF10 binding, fluorescence 635 nm, higher = more signal
# Chain of Fibroblast growth factor 10 (Homo sapiens) (O15520 whole entry, looked up): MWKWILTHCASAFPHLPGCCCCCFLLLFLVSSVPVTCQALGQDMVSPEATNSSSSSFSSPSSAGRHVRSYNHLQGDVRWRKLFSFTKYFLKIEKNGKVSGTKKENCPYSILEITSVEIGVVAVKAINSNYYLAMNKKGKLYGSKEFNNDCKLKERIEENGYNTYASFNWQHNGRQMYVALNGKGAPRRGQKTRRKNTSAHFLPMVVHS
row,SMILES,composite z-score
1,Cc1ccc(S[C@]2(C(=O)NCCN3CCOCC3)CC(=O)N(Cc3ccccc3Cl)[C@@H]2c2ccc(CO)cc2)cc1,1
2,C[C@@]1([C@@H](NC(=O)c2ccccc2)c2ccc(-c3ccccc3)cc2)C[C@H]1C1CCCCC1,-0.145
3,COc1ccc(COC2OC[C@]3(C)[C@H]4C5=C(CN3C(=O)OC(C)(C)C)[C@H](C)C(CO)C(CO)C5CC[C@@H]24)cc1 (some centres undefined),0.755
4,C=C(/C(=C/C[C@@H](OC(C)=O)c1ccc(OCCO)cc1)c1cnc2ccccc2c1)C(C)C,0.528
5,C=CCOC(=O)[C@@H]1[C@H]2C(=O)O[C@H](c3ccccc3)[C@H](c3ccccc3)N2[C@H](c2ccc(OCCOC(=O)[C@@H]3C[C@@H]4C(=O)N[C@@H](Cc5ccccc5)C(=O)N4[C@@H]3c3ccc(O)cc3)cc2)[C@@]12C(=O)Nc1ccc(I)cc12,1.16
6,CCCCCC1=C2CNC(CCC)(C(=O)OC)C=C2C(C)C1=O (centres undefined),0.439
7,C=C(C)C1C(=C)CN([C@H](CO)c2ccccc2)C1=O (some centres undefined),-0.0267
8,O=C1C2C=CC(C(O)c3ccc(F)cc3)N(Nc3ccccc3F)C2C(=O)N1c1ccccc1 (centres undefined),0.678
9,CCOc1cc(C(O)C2C=CC3C(=O)N(c4ccccc4)C(=O)C3N2Nc2ccccc2)ccc1O (centres undefined),0.671
10,CCCCCN1CC=CC23O[C@@H]4/C=C\CCCOC(=O)C4[C@H]2C(=O)N(C(CO)C(C)C)[C@@H]3C1=O (some centres undefined),0.0758
11,CC(CO)N1C(=O)[C@@H]2C3C(=O)OCCC/C=C\[C@H]3OC23C=CCN(c2ccc4ccccc4c2)C(=O)[C@@H]13 (some centres undefined),-1.01
12,COCCCNC(=O)C1N=C(c2ccc(OCCCO)cc2)N(c2ccccc2)O1 (centres undefined),1.3
13,COCCOC(=O)N1C(=O)[C@@]2(c3cc(C#CCCO)ccc31)[C@H](C(=O)N1CCN(c3ncccn3)CC1)[C@H]1C(=O)O[C@H](c3ccccc3)[C@H](c3ccccc3)N1[C@@H]2c1ccccc1OCCO,0.727
14,CS(=O)(=O)CCOC(=O)C1=CC(CCCO)=CC(c2ccc(CN3CCCC3)cc2)N(Cc2cc3c(cc2Br)OCO3)C=C1C(=O)OCCS(C)(=O)=O (centres undefined),1.2
15,CCOC(=O)[C@H]1CC=C2CC1C(=O)N1CCC[C@@H]1[C@@H]2O[Si](C)(C)C(C)(C)C (some centres undefined),-0.997
16,COC(=O)[C@@]1(Cc2ccccc2)[C@H]2c3cc(C(=O)N4CCCC4)n(Cc4cccc5ccccc45)c3C[C@H]2CN1C(=O)c1ccccc1,0.664
17,CC(C)(C)OC(=O)CC[C@]1(C(=O)NCC(O)CO)COC(c2ccc(OCCCO)cc2)=N1 (some centres undefined),0.145
18,CCc1oc(CC[C@@H](CO)NC(=O)NCCn2cc(C3(O)CCCCC3)nn2)c(C(=O)OC)c1C(=O)OC,1.13
19,COCCOC(=O)N1C(=O)[C@@]2(c3cc(C#Cc4ccc(OC)cc4)ccc31)[C@H](C(=O)N1CCCCCCC1)[C@H]1C(=O)O[C@H](c3ccccc3)[C@H](c3ccccc3)N1[C@@H]2c1ccc(OCCO)cc1,1.7
20,O=C(NCc1ccccc1)[C@@H]1c2ccccc2C(=O)N(CC23CC4CC(CC(C4)C2)C3)[C@H]1c1ccc(CO)cc1,0.971
21,COC(=O)[C@@]1(Cc2ccc(OC)cc2)[C@H]2c3cc(C(=O)N(C)C)n(Cc4cccc5ccccc45)c3C[C@H]2CN1C(=O)c1ccccc1,1.04
22,COc1ccc(C(O)C2C=CC3C(=O)N(c4ccccc4)C(=O)C3N2Nc2ccccc2F)cc1OCc1ccccc1 (centres undefined),0.771
23,COc1ccc(CCNC(=O)[C@@]2(C)c3ccccc3C(=O)N(Cc3cc(F)cc(C(F)(F)F)c3)[C@H]2c2ccc(CO)cc2)cc1,0.512
24,O=C1OCCC/C=C\[C@H]2OC34C=CCN(CCN5CCOCC5)C(=O)[C@H]3N(CCCO)C(=O)[C@@H]4C12 (some centres undefined),0.0487
25,COc1cc2c(cc1OC)CN(C(=O)[C@H]1[C@@H]3C(=O)O[C@@H](c4ccccc4)[C@@H](c4ccccc4)N3[C@@H](c3ccc(O)cc3)[C@]13C(=O)Nc1ccc(C#CC4=CCCCC4)cc13)CC2,1.14
26,C=CC[C@]12N=C(c3ccc(OCCCO)cc3)O[C@H]1c1ccccc1N(Cc1ccccc1)C2=O,0.706
27,CN1C(=O)C2C=CC(C(O)c3ccccc3)N(Nc3ccccc3)C2C1=O (centres undefined),-0.678
28,COc1ccc([C@H]2C[C@H]3C(Br)=C[C@@H]2C(=O)[C@]32CO2)cc1,-0.105
29,CC(C)C(CO)N1C(=O)[C@@H]2[C@H]3C(=O)OCC=C[C@H]3OC23C=CCN(C(C)C)C(=O)[C@@H]13 (some centres undefined),-0.321
